Source: PubChem
Rows were chosen to be rich in hits. Some 3.4% of all compounds tested hit in one or more screens of this group.
MITF primary: MITF inhibitors, primary screen, biochemical, AlphaScreen, human; Microphthalmia-associated transcription factor (Homo sapiens), O75030; inhibition, % at 2.6 µM; hit rate 0.91% among 650,000; AlphaScreen MITF homodimerization, bead proximity signal; in the data active means inhibition above about 50%;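 further: 0% = vehicle wells with protein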
GPR151 activ: activators of human GPR151, primary screen, cell-based, PathHunter beta-arrestin, luminescence; G-protein coupled receptor 151 (Homo sapiens), Q8TDV0; activation, % at 11.2 µM; AID 1508602, 2020; hit rate 1% among 650,000; PathHunter beta-arrestin GPR151 cells; in the data active means activation above about 4.9%;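 further: 0% = median of compound wells and 100% = cells with positive control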
Target sequence (Q8TDV0 whole entry, looked up): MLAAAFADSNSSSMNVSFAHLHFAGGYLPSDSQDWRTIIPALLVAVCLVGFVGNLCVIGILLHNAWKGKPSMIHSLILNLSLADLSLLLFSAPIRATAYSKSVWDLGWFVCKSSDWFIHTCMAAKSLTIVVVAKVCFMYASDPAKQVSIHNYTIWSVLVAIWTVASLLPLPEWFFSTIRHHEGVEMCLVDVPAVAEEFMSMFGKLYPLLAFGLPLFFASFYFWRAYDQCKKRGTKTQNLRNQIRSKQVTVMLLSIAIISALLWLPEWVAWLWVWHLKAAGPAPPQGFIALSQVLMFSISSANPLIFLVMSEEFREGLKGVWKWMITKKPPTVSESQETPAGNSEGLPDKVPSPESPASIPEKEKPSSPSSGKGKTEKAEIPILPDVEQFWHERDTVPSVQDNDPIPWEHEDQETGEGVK
TEAD-YAP block: TEAD-YAP interaction inhibition, primary screen, TEAD-YAP interaction inhibitor project, luminescence, HEK-TIYL cells | TEAD-Gal4/YAP UAS-luciferase luminescence | hit rate 1.4% among 640,000 | AID 1259422, 2018 | inhibition, % at 9.12 µM; in the data active means inhibition above about 32%;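 further: 0% = median of test compound wells and 100% = reference inhibitor wells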
FBW7 act: FBW7 E3 ligase activators, primary screen, biochemical, AlphaScreen, human; F-box/WD repeat-containing protein 7 (Homo sapiens), Q969H0; AlphaScreen FBW7–phospho-cyclin E peptide binding, activator screen; normalized activity (activation), % at 26.1 µM; hit rate 0.13% among 650,000; AID 1259310, 2017; in the data active means normalized activity above about 1.9%;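 further: purified mutant Fbw7 with reduced substrate affinity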
MITF inh conf: MITF inhibitors, retest of hits, confirmation, biochemical, AlphaScreen, triplicate; shares compounds with MITF primary; AlphaScreen MITF homodimerization, biotin/His-MITF beads; inhibition, % at 2.6 µM; hit rate 16% among 4,700;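 active means inhibition above a cutoff derived from the DMSO control wells, cut at about 28% in these data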;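 further: 0% = MITF dimer wells with DMSO only; inhibitors lower the bead chemiluminescence by keeping MITF from dimerizing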
AlphaScreen intf2: AlphaScreen optical interference compounds, counter-screen for MITF inhibitor project, biochemical, triplicate | shares compounds with MITF primary | LysRS AlphaScreen counterscreen, signal interference | inhibition, % at 2.6 µM | hit rate 7.6% among 4,700 | AID 1259376, 2018;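 active means inhibition above a cutoff derived from the DMSO control wells, cut at about 30% in these data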
Numbers without * were called inactive; . = not tested or not shown.

SMILES	MITF primary	GPR151 activ	TEAD-YAP block	FBW7 act	MITF inh conf	AlphaScreen intf2
COC(=O)COc1ccc(NS(=O)(=O)c2ccc(NC(C)=O)cc2)cc1	9	-1	4	1	.	.
Cc1ccc(OCCCN2CCNCC2)c(Br)c1	69*	-1	-17	0	8	-3
O=C(COc1ccc(Cl)cc1Cl)Oc1cccc2ccccc12	-2	0	-10	0	.	.
CCOC(=O)c1sc(NC(=O)CN2CCCCC2C)c(C(=O)OCC)c1C (stereo not given)	24	-1	0	0	.	.
CCCOCCOC(=O)C1=C(C)NC2=C(C(=O)CCC2)C1c1ccc(F)c(F)c1 (stereo not given)	-3	0	17	1	.	.
CCCS(=O)(=O)N1CCN(Cc2cc(OC)c(O)c(OC)c2)CC1	56*	-2	2	0	-2	11
COc1ccc(S(=O)(=O)N2CCN(Cc3ccccc3[N+](=O)[O-])CC2)cc1	51*	0	-2	0	36*	8
O=C1N=C(N2CCCCC2)S/C1=C\c1ccco1	9	-2	-16	0	.	.
Cc1cc(NC(=O)COC(=O)c2cccc3c(=O)c(C)c(-c4ccccc4)oc23)no1	12	0	-4	0	.	.
CCOc1ccccc1/C=C1\NC(=S)NC1=O	4	-1	-10	0	.	.
COc1cc(CN2CCN(Cc3ccccc3[N+](=O)[O-])CC2)cc(OC)c1OC	62*	2	9	0	-1	5
COc1ccc(CCNc2nc(-c3sc(C)nc3C)cs2)cc1OC	71*	-1	-10	0	11	14
COc1ccc(CCNc2ncnc3c2cnn3C)cc1OC	-3	0	14	0	.	.
O=C(Cc1cccs1)N1CCN(c2ccc(-c3ccccn3)nn2)CC1	68*	-1	-11	-1	51*	100*
COc1ccccc1OCC#CCn1ccnc1	63*	-1	1	0	10	19
Fc1cncc(-c2ccnc(Nc3ccc(-n4cnc(N5CCOCC5)n4)cc3)n2)c1	7	-1	-12	1	.	.
O=C(CNC1CCCCC1)Nc1c2c(nc3c1CCC3)CCCC2	74*	0	3	0	-12	-3
CC1CN(Cc2ccc(C(F)(F)F)cc2)CC(C)O1 (stereo not given)	55*	-1	8	0	1	4
COC(=O)C(C)N(c1ccc(Cl)cc1)S(C)(=O)=O (stereo not given)	5	1	9	0	.	.
CC(=O)c1cccc(N2C(=O)c3ccc(C(=O)OCC(=O)c4ccc([N+](=O)[O-])cc4)cc3C2=O)c1	60*	1	-3	0	21	26
CCc1ccc(CN2CCN(S(=O)(=O)c3ccc(C)cc3)CC2)cc1	58*	1	0	1	7	7
CC(C1CCN(Cc2c(C(=O)N3CCOCC3)nc3ccccn23)CC1)N1CCCC1 (stereo not given)	-4	0	-2	0	.	.
COCCn1nnnc1C(C(C)C)N1CCSCC1 (stereo not given)	59*	0	5	0	12	12
COCCNc1oc(-c2ccccc2)nc1S(=O)(=O)c1ccc(Cl)cc1	4	-1	-2	-1	.	.
COc1ccc(CN2CCN(Cc3ccc(Cl)cc3)CC2)cc1OC	74*	1	14	0	13	0
CCCN1CCC(N2CCN(S(C)(=O)=O)CC2)CC1	68*	-1	-3	0	2	16
S=C(NCc1ccco1)N1CCN(Cc2ccc3c(c2)OCO3)CC1	80*	0	0	0	11	22
Cc1cc(OCCCN2CCN(C)CC2)ccc1C(C)C	56*	2	2	0	-3	4
COc1cc(CN2CCN(Cc3ccccc3Br)CC2)cc2c1OCO2	73*	-1	1	0	8	14
CC(=O)Oc1ccc(C(=O)Nc2cccc(F)c2)cc1	-7	-4	-41	0	.	.
